From the supplement of paper PMC9334596 come the findings set out here.

Several values for one entry are separate records, joined by “and”; a condition that tells them apart may be missing. Equal entries are not always repeated. The full ranking holds about 5,300 compounds; the median of “PER2::LUC luminescence relative to vehicle control” is about 0.96, and the highest 2% start at about 1.3. Many of the other results were omitted from the sample, so the highest values are more common in it than they were.

This test relates to mPer2Luc MEF. As to the kind of experiment: PER2::LUC luminescence relative to vehicle control (fold of vehicle); higher = higher PER2::LUC reporter signal. The note with it: 10 µM. In outline: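 Each value gives PER2::LUC luminescence as fold of vehicle control, measured with the ONE-Glo luciferase assay system in mouse embryonic fibroblasts carrying the mPer2Luc reporter. Cells grown in DMEM with 10% FBS at 37 °C and 5% CO2 were seeded at ~3000 per well in 384-well plates. Library compounds were added at 10 μM 48 h later, and readings were taken 24 h and 30 h after treatment.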

As to `Nc1nc(Nc2ccc3c(c2)CCC(N2CCCC2)CC3)nn1-c1cc2c(nn1)-c1ccccc1CCC2` (stereo not given), the “PER2::LUC luminescence” value was 0.438 (time after treatment 24 h) and 0.375 (time after treatment 30 h).

`OCC1OC(n2cnc3c(NC4CCCC4)nc(Cl)nc32)C(O)C1O` (stereo not given): the “PER2::LUC luminescence” value is, setting by setting: (time after treatment 24 h) 0.932; (time after treatment 30 h) 0.97.

In the case of `C/C1=C2N=C(/C=C3N=C(/C(C)=C4\[N-]C(C(CC(N)=O)C4(C)CCC(=O)NCC(C)OP(=O)([O-])OC4C(CO)OC(n5cnc6cc(C)c(C)cc65)C4O)C4(C)N=C1C(CCC(N)=O)C4(C)CC(N)=O)C(CCC(N)=O)C\3(C)C)C(CCC(N)=O)C/2(C)CC(N)=O.[CH3-].[Co+3]` (stereo not given), the “PER2::LUC luminescence” value (time after treatment 24 h) turned out to be 1.07 and the “PER2::LUC luminescence” value (time after treatment 30 h) is 1.03.

With `OC[C@H]1O[C@@H](O[C@@H]2[C@@H](CO)OC(O)(CO)[C@H]2O)[C@H](O)[C@@H](O)[C@H]1O` (mixture of isomers), the “PER2::LUC luminescence” value by setting is: (time after treatment 24 h) 1.12; (time after treatment 30 h) 1.37.

For `CC1=C(/C=C/C(C)=C/C=C/C(C)=C/C=C/C=C(C)/C=C/C=C(C)/C=C/C(=O)[C@]2(C)C[C@@H](O)CC2(C)C)C(C)(C)C[C@H](O)C1`, the “PER2::LUC luminescence” value runs as follows: (time after treatment 24 h) 0.964; (time after treatment 30 h) 0.922.

On to `O=c1cc(-c2ccc(O)cc2)oc2cc(O)c([C@@H]3O[C@H](CO)[C@@H](O)[C@H](O)[C@H]3O)c(O)c12`, for which the “PER2::LUC luminescence” value amounted to 0.972 (time after treatment 24 h) and 0.983 (time after treatment 30 h).

With `CCCCNc1ccc(C(=O)OCCN(C)C)cc1`, the “PER2::LUC luminescence” value is, setting by setting: (time after treatment 24 h) 1.04; (time after treatment 30 h) 0.965.

With `CNC(=O)c1cc(Oc2ccc(NC(=O)Nc3ccc(Cl)c(C(F)(F)F)c3)cc2)ccn1`, the “PER2::LUC luminescence” value reads like this: (time after treatment 24 h) 0.556 and 0.486; (time after treatment 30 h) 0.816 and 0.513.

Turning to `O=C(/C=C/c1ccc(O)cc1)c1ccc(O)cc1O`, the “PER2::LUC luminescence” value is, setting by setting: (time after treatment 24 h) 1.24; (time after treatment 30 h) 1.41.

Take `O=C(O)c1ccccc1C(=O)Nc1ccc(S(=O)(=O)Nc2nccs2)cc1`: the “PER2::LUC luminescence” value (time after treatment 24 h) came to 0.993 and the “PER2::LUC luminescence” value (time after treatment 30 h) stood at 0.892.

As for `CCOC(=O)c1ccc(O)cc1`, the “PER2::LUC luminescence” value reads like this: (time after treatment 24 h) 1.06 and 0.859; (time after treatment 30 h) 1.02 and 0.79.

With `CNC(=O)c1cc(Oc2ccc(NC(=O)Nc3ccc(Cl)c(C(F)(F)F)c3)c(F)c2)ccn1`, the “PER2::LUC luminescence” value is 0.831 and 0.772 (time after treatment 24 h); 0.697 and 0.731 (time after treatment 30 h).

Take `CC1(C)CC(NC(=O)C(=O)Nc2ccc(Cl)cc2)CC(C)(C)N1`: the “PER2::LUC luminescence” value reads like this: (time after treatment 24 h) 0.958; (time after treatment 30 h) 1.

Turning to `CCOC(=O)C1=C(C)NC(C)=C(C(=O)OC)C1c1cccc([N+](=O)[O-])c1` (stereo not given), the “PER2::LUC luminescence” value runs as follows: (time after treatment 24 h) 1.06 and 0.626; (time after treatment 30 h) 1.37 and 0.715.

On to `FC(F)(F)COB(OCC(F)(F)F)OCC(F)(F)F`, for which the “PER2::LUC luminescence” value is, setting by setting: (time after treatment 24 h) 0.958; (time after treatment 30 h) 1.

For `CC(=O)O[C@H]1CC[C@]2(C)C3CC[C@@]4(C)[C@H](C5CC(C6OC6(C)C)OC5O)CC[C@]4(C)C3=CC[C@H]2C1(C)C` (stereo not given in full), the “PER2::LUC luminescence” value is, setting by setting: (time after treatment 24 h) 1.14; (time after treatment 30 h) 1.08.

For the compound `CC(C(=O)O[C@]12CCC[C@H](CC1)N2C)c1ccc(Br)cc1` (stereo not given in full), the “PER2::LUC luminescence” value reads like this: (time after treatment 24 h) 0.821; (time after treatment 30 h) 0.934.

As to `NS(=O)(=O)c1ccc(C(=O)O)cc1`, the “PER2::LUC luminescence” value is, setting by setting: (time after treatment 24 h) 0.746; (time after treatment 30 h) 1.06.

In the case of `Cc1cccc(/C=C/c2ccccc2)n1`, the “PER2::LUC luminescence” value worked out at 1.35 (time after treatment 24 h) and 1.16 (time after treatment 30 h).

In the case of `COc1c(O)c2c(=O)cc(OC)c3c4c(OC)cc(=O)c5c(O)c(OC)c6c(c(c1CC(C)=C6C(C)=O)c23)c54`, the “PER2::LUC luminescence” value by setting is: (time after treatment 24 h) 0.779; (time after treatment 30 h) 0.948.

Take `COc1ccc2oc(-c3ccccc3)c(OC)c(=O)c2c1`: the “PER2::LUC luminescence” value reads like this: (time after treatment 24 h) 1.54; (time after treatment 30 h) 1.73.

Consider `COc1cc(Nc2nc3c(s2)CCCC3c2ccc(F)cc2)ccc1-n1cnc(C)c1` (stereo not given), for which the “PER2::LUC luminescence” value by setting is: (time after treatment 24 h) 1.05; (time after treatment 30 h) 1.02.

Consider `O=c1cc(-c2ccccc2)oc2cc(O)ccc12`, for which the “PER2::LUC luminescence” value came to 1.48 (time after treatment 24 h) and 1.84 (time after treatment 30 h).

Consider `CCN1CCN(Cc2ccc(NC(=O)c3ccc(C)c(/C=C/c4cnc5[nH]ccc5c4OC)c3)cc2C(F)(F)F)CC1`, for which the “PER2::LUC luminescence” value reads like this: (time after treatment 24 h) 0.349; (time after treatment 30 h) 0.394.

For `CN1CCC[C@@H]1c1cccnc1.Cc1ccc(C(=O)O[C@H](C(=O)O)[C@@H](OC(=O)c2ccc(C)cc2)C(=O)O)cc1`, the “PER2::LUC luminescence” value runs as follows: (time after treatment 24 h) 0.873; (time after treatment 30 h) 0.978.

Take `COc1cc(-c2coc3cc(O)c(OC)c(O)c3c2=O)cc(O)c1OC`: the “PER2::LUC luminescence” value amounted to 1.37 (time after treatment 24 h) and 1.39 (time after treatment 30 h).

With `COc1ccc(-c2cc(=O)c3c(O)cc(O)cc3o2)cc1O`, the “PER2::LUC luminescence” value came to 0.933 (time after treatment 24 h) and 1.03 (time after treatment 30 h).

`O=C1Cc2c([nH]c3ccc(Br)cc23)-c2ccccc2N1`: the “PER2::LUC luminescence” value runs as follows: (time after treatment 24 h) 1.15; (time after treatment 30 h) 1.88.

Turning to `COc1ccc(/C=C/c2ccccc2F)cc1`, the “PER2::LUC luminescence” value was determined as 1.2 (time after treatment 24 h) and 1.26 (time after treatment 30 h).

In the case of `CCCCCCOc1ccccc1C(N)=O`, the “PER2::LUC luminescence” value runs as follows: (time after treatment 24 h) 1.33; (time after treatment 30 h) 1.53.
